We go through 40 compounds from PubChem BioAssay AID1920062 (Sanford-Burnham Center for Chemical Genomics, 2024).

Screen size: about 370,000 compounds; about 400 (0.11%) were called active.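 Rule for the calls: active = activation at 10 µM reaching about 35% in either raw or pattern-adjusted values (limit read from the data); inactive = the rest.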 The entries come from a sample that favours actives as a whole.

For the experiment, the target named is Atrial natriuretic peptide receptor 2 (Homo sapiens) (UniProt P20594). Kind of experiment: human GC-B receptor activators, primary screen, HEK293 GC-B cells, cGMP TR-FRET, EC30 CNP (AID 1920062). As to conditions: at 10 µM, hits give high values, 0% at EC30 CNP, 100% saturating CNP.
Sequence of Atrial natriuretic peptide receptor 2 (Homo sapiens) (P20594 whole entry, looked up): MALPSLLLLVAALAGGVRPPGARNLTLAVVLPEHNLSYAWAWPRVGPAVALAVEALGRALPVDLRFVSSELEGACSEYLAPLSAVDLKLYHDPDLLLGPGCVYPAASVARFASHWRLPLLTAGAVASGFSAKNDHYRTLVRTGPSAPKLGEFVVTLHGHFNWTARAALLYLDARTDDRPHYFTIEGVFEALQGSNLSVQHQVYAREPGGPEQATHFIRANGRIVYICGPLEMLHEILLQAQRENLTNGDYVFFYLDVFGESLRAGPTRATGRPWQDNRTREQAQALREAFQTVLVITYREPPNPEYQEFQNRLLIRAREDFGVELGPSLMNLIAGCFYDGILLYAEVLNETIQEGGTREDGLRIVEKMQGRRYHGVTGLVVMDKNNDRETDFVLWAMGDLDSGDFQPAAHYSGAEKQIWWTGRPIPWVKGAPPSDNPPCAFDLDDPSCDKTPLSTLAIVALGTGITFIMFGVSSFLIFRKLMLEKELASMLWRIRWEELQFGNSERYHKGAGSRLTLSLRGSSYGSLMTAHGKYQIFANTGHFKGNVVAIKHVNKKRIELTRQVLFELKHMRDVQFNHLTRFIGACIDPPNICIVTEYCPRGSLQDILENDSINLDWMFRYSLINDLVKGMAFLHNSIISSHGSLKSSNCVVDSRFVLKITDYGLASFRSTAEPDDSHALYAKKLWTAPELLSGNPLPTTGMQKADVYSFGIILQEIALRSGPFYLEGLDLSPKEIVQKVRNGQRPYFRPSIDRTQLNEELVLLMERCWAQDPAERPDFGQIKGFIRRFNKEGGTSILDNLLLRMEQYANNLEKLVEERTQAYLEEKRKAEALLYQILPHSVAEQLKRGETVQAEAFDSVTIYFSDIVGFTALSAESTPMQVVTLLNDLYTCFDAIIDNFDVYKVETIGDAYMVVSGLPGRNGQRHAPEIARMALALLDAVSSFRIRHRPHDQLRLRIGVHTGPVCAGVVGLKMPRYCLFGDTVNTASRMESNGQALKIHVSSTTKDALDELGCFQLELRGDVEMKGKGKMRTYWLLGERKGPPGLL
Turning to `O=C(CSc1n[nH]c(=O)n1-c1ccccc1)Nc1ccccc1C(F)(F)F`, the activation was -2.36% (inactive).
As to `C=C1C2C[C@H](O)C(C)(C)[C@@]2(O)[C@H](O)C[C@]23C[C@@](C)(O)[C@H](CC[C@H]12)[C@H]3O` (stereo not given in full), the activation is 5.08% (inactive).
As for `CC(C)C(NC(=O)c1c(F)cccc1F)C(=O)NNC(=O)c1ccccc1` (stereo not given), the activation is 3.58% (inactive).
The figure for `Cc1nc(C(F)(F)F)ccc1C(=O)N1CCC1(C)C(=O)NS(=O)(=O)c1ccc(F)cc1F` (stereo not given) is 1.28% (inactive); for `CC(C)[C@H](NC(=O)c1ccc(F)cc1)C(=O)OCC(=O)NC(=O)c1cccn1C` it is -6.93% (inactive); for `C/C(=N\N(C)C)c1ccc(OCCOc2ccc([N+](=O)[O-])cc2)cc1` it is 4.4% (inactive).
On to `O=C(Nc1ccccc1Cl)NC1(C(=O)N2CCOCC2)CCCCC1`, for which the activation is 0.64% (inactive).
Regarding `COc1cccc(CNCCc2c[nH]c3ccccc23)c1OCc1ccccc1F`, the activation is -11.1% (inactive).
On to `CCOC(=O)C1(Cc2ccccc2C)CCCN(C(=O)CN2C(=O)CSC2=O)C1` (stereo not given), for which the activation is 1.31% (inactive).
Take `CS(=O)(=O)N(CC(=O)N1CCN(c2cccc(Cl)c2)CC1)c1ccccc1`: the activation is -0.13% (inactive).
As for `CC(C)n1c(-c2ccncc2)n[nH]c1=S`, the figure is 5.74% (inactive); as for `CCN(CC(=O)NCc1cccs1)S(=O)(=O)c1ccc(NC(C)=O)cc1`, 5.26% (inactive); as for `COc1ccc(OC)c(Cc2cnc3nc(N)nc(N)c3c2C)c1`, -1.38% (inactive).
In the case of `COc1cc(/C=C2/C(=O)ON=C2C)ccc1OCc1cccc(F)c1`, the activation is 38.1% (active).
`CCOC(=O)C1CCN(C(=O)Cc2c(C(=O)O)[nH]c3ccccc23)CC1`: the activation is -0.71% (inactive).
The figure for `O=C(NC(=S)Nc1cccc(-c2ccc(CO)o2)c1)c1cccs1` is 3.14% (inactive); for `NC(=O)NC(=O)C(OC(=O)CCNS(=O)(=O)c1ccccc1)c1ccccc1` (stereo not given) it is 0.79% (inactive).
As for `COc1ccc(S(=O)(=O)N2CCN(C)CC2)c(C)c1`, the activation is -1.64% (inactive).
The figure for `CCn1c(SCC(=O)NNC(=O)c2ccc(OC)cc2)nnc1C(C)C` is 1.41% (inactive).
Regarding `O=C(NNC(=S)Nc1ccc(F)cc1)[C@H]1C[C@@H]1c1ccccc1`, the activation was 2.74% (inactive).
On to `Cc1ccc(CSc2ccc(S(=O)(=O)N3CCCCC3)cn2)cc1`, for which the activation is -1.29% (inactive).
The figure for `CCCc1nc2ccccc2c(C(=O)OCc2nnc(-c3cc(OC)c(OC)c(OC)c3)o2)c1CC` is 27.3% (inactive); for `CCOCCCNC(=O)Cc1cc(=O)[nH]c(=O)[nH]1` it is -0.88% (inactive); for `Cc1ccccc1C1=NC(C(F)(F)F)(C(F)(F)F)c2c(n(-c3ccc(F)cc3)c(=O)[nH]c2=O)N1` it is -3.86% (inactive).
As for `CCCCc1ccc(S(N)(=O)=O)cc1`, the figure is 1.33% (inactive); as for `CCc1ccccc1S(=O)(=O)Cc1ccc(C(=O)NCCc2ccccc2)o1`, 2.27% (inactive).
The figure for `CCCCCN(C(=O)NC(=O)Nc1ccccc1OC)S(C)(=O)=O` is 0.44% (inactive); for `COC(=O)CN(c1cccc(C(C)=O)c1)S(C)(=O)=O` it is -0.3% (inactive).
For the compound `COc1ccc(C(CNC(=O)c2ccc(S(=O)(=O)Nc3ccccc3F)cc2)N(C)C)cc1` (stereo not given), the activation was -0.81% (inactive).
The figure for `O=C(NCc1cc(C(F)(F)F)cc(C(F)(F)F)c1)C1CC(c2cccc(F)c2)=NO1` (stereo not given) is 4.68% (inactive).
Consider `Cc1ccc(C(=O)N2CCCC(c3ccccc3)=N2)cc1`, for which the activation was 2.95% (inactive).
As for `CCOC(=O)N1CCN(C(=O)CN(C2CCCCC2)S(C)(=O)=O)CC1`, the figure is 6.88% (inactive); as for `c1coc(CCNc2ncnc3ccc(-c4ccc5c(c4)OCO5)cc23)c1`, 50.1% (active).
Consider `CCc1nn(CCCC(=O)NC(C)c2ccccc2)c(=O)c2cc3occc3n12` (stereo not given), for which the activation was -9.68% (inactive).
The figure for `COC(=O)Cc1c(-c2[nH]c3ccccc3c2CC(=O)OC)[nH]c2ccccc12` is 36.5% (active); for `CC1(C)O[C@@H]2[C@H](O1)[C@@H](COS(=O)(=O)O)O[C@H]2n1ccc(=O)[nH]c1=O` it is 1.28% (inactive).
As for `O=c1c2ccccc2c(-c2ccc(Br)cc2)nn1Cc1ccccc1`, the figure is 0.94% (inactive).
As to `C[C@H]1NS(=O)(=O)c2cc(Cl)ccc2O[C@@H]1c1ccccc1`, the activation was 1.13% (inactive).
Take `Cc1cccc(C(=O)NC2CCN(CC(=O)Nc3cccc(Cl)c3)CC2)c1`: the activation was 1.44% (inactive).
Consider `O=C(Nc1ccc(Br)cc1)c1cccc(NC(=O)C2C3CC4OC(=O)C2C4C3)c1` (stereo not given), for which the activation was -4.37% (inactive).
